{"source": "paper PMC6689086", "key": {"[1]": {"molecular_target": "ATP-dependent molecular chaperone HSC82 (UniProt P15108)", "sequence (P15108 whole entry)": "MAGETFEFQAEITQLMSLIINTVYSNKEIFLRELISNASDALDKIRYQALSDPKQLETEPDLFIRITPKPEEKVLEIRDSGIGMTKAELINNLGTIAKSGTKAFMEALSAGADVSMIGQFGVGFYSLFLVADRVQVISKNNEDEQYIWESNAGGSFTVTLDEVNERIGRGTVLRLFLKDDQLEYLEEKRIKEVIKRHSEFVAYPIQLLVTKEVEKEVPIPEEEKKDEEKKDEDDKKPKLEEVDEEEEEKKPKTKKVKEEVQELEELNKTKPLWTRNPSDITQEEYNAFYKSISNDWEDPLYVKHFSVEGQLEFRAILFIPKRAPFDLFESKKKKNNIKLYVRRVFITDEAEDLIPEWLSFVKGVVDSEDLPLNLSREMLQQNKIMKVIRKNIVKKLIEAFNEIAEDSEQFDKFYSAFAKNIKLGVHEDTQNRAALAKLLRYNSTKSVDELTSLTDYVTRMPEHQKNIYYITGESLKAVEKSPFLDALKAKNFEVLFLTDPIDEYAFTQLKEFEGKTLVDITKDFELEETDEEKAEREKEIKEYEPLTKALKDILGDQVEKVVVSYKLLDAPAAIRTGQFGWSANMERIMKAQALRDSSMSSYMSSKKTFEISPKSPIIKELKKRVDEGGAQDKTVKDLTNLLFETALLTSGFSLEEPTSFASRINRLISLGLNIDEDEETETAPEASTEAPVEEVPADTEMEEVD", "test": "mass-spectrometry hit list; affinity purification or IP with mass spectrometry"}, "[2]": {"molecular_target": "Heat shock protein SSA1 (UniProt P10591)", "sequence (P10591 whole entry)": "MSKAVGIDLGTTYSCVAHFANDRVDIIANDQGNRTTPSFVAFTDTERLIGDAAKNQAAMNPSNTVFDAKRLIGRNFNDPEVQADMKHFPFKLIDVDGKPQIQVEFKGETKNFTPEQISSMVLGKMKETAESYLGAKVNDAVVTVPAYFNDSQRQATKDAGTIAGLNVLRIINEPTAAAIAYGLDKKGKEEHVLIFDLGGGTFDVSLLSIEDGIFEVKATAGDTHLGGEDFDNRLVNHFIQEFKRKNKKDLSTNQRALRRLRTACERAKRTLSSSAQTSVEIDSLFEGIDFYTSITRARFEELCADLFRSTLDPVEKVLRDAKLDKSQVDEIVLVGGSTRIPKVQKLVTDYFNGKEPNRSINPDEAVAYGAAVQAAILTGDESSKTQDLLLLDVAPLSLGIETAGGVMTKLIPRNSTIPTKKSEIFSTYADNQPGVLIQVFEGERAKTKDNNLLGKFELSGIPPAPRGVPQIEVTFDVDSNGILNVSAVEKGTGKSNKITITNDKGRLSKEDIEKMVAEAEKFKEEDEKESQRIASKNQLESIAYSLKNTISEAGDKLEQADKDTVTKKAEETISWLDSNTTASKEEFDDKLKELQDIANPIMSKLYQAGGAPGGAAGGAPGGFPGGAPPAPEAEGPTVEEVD", "test": "mass-spectrometry hit list; affinity purification or IP with mass spectrometry"}}}
{"substance": "Heat shock protein SSA1, P10591", "values": [{"measurement": "listed as a hit", "setting": "[1]", "value": "yes"}]}
{"substance": "ATP-dependent molecular chaperone HSP82, P02829", "values": [{"measurement": "listed as a hit", "setting": "[2]", "value": "yes"}]}
